High-throughput results: PubChem BioAssay, National Center for Advancing Translational Sciences (NCATS)
Hits are enriched below; roughly 12% of the tested compounds scored in any of these assays.
ALDH1A1 inh – qHTS Assay for Inhibitors of Aldehyde Dehydrogenase 1 (ALDH1A1). 220,000 tested, 7.3% active. Potency, µM (titrated, usually from 75.3 µM), for inactives: at the top dose activity, negative = inhibition, actives largely listed as inhibitors. AID 1030, 2008. Purified ALDH1A1, NADH fluorescence, propionaldehyde substrate. Aldehyde dehydrogenase 1A1 (Homo sapiens), P00352; active = well fitted inhibition curve with a large enough effect, not every such curve was filed as active; inconclusive = small, poorly fitted or top-dose-only effect, or another doubt; inactive = no such curve, though single readings can be large or run the other way;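 note: plate controls were no enzyme wells and a reference inhibitor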
Target sequence (P00352 whole entry, looked up): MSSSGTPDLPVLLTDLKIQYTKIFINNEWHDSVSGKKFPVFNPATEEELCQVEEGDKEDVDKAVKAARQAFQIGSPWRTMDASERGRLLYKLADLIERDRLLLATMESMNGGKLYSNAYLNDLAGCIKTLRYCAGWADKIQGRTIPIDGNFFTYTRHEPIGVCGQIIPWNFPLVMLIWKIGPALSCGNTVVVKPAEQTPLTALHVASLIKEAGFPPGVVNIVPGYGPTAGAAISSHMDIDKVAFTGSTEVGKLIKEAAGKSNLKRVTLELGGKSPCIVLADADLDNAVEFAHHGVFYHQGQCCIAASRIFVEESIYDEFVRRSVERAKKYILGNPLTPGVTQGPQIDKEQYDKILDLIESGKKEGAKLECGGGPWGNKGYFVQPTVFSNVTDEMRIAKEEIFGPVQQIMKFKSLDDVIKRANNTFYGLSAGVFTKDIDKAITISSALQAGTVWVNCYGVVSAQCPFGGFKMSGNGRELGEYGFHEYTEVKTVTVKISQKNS
Sfp inh – qHTS Assay for Inhibitors of Bacillus subtilis Sfp phosphopantetheinyl transferase (PPTase). 4'-phosphopantetheinyl transferase ffp (Bacillus subtilis), Q9F4F7. Biochemical Sfp PPTase activity, qHTS. Potency, µM, without a hit: largest response in the series, negative = inhibition, most hits filed as inhibitors. 310,000 tested, 3.5% active;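 note: the enzyme is Sfp with the accession as filed and its product quenches rhodamine fluorescence; 0% = enzyme reaction without inhibitor and -100% = no enzyme wells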
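Buffer: 50 mM Hepes-Na pH 7.6, 10 mM MgCl2, 0.01% Nonidet P-40, 0.01% BSA. Enzyme 15 nM, pre-exposed to compound 15 min; substrates then added and fluorescence change tracked over 30 min.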
RORgamma inh – qHTS for inhibitors of ROR gamma transcriptional activity; Potency, µM (titrated, usually from 53.6 µM), without a hit: top-dose activity change, negative = inhibition, actives largely listed as inhibitors; 310,000 tested, 5.4% active; Drosophila S2 Gal4-RORgamma UAS-luciferase reporter, 20 h; Nuclear receptor ROR-gamma (Mus musculus), P51450; note: nearly all actives have a fitted effect of over 60% in size
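Luminescence from a UAS-regulated Photinus luciferase reporter in stably transfected Drosophila Schneider cells is measured; decreased signal marks ROR gamma inhibition. Fusion expression is induced by 700 uM copper sulfate for 20 hr.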
PLK1 PBD block – qHTS for Inhibitors of PLK1-PDB (polo-like kinase 1 - polo-box domain): Primary Screen; Potency, µM, without a hit: max response, negative = inhibition, hits mostly inhibitors; Plk1 PBD binding of FITC phosphopeptide, fluorescence polarization; AID 720504, 2013; Serine/threonine-protein kinase PLK1 (Homo sapiens), P53350; 360,000 tested, 2.8% active; note: series mostly up to about 57 µM; nearly all actives have a fitted effect of over 65% in size
VP16 counter – VP16 counterscreen qHTS for inhibitors of ROR gamma transcriptional activity. AID 2546, 2010. Drosophila S2 Gal4-VP16 UAS-luciferase, luminescence, 20 h. Potency, µM (series often up to 53.6 µM), inactives show at the highest dose activity, negative = inhibition, actives largely listed as inhibitors. 310,000 tested, 3.5% active;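 note: Gal4-VP16 expression switched on by copper sulfate through the metallothionein promoter; nearly all actives have a fitted effect of over 50% in size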
An asterisk follows results filed as active; u = inconclusive; x = no result shown; [ ] = dose if it differs, or a comment. Unless noted, calls come from the whole dose curve; as a rule, active = well fitted curve in the direction sought with a large enough effect; inconclusive = small, poorly fitted or top-dose-only effect, or another doubt; inactive = no such curve, though single readings can be large; an effect the other way counts as inactive or inconclusive. Unless noted, % is set by controls: 0 for no effect and ±100 for the full control effect; potency is the fitted concentration of half-maximal effect.

SMILES	ALDH1A1 inh	Sfp inh	RORgamma inh	PLK1 PBD block	VP16 counter
FC(F)(F)c1cc(NC(=S)Nc2ccc3cc4ccccc4cc3c2)cc(C(F)(F)F)c1	-9%	-25%	19%	x	8%
O=C(Nc1nc(N2C(=O)c3ccccc3C2=O)n(-c2ccccc2)n1)c1ccc(F)cc1	20µM*	u	10µM*	-7%	u
COc1ccc2nc(NC(=O)Cc3cccs3)sc2c1	-7%	-18%	u	-7%	9%
CCC(C)(C)n1nnnc1C(c1cc2cc(C)cc(C)c2[nH]c1=O)N1CCN(Cc2ccc3c(c2)OCO3)CC1 (centres undefined)	u	63µM*	3%	-14%	8%
O=C(Nc1ccc(-c2nc3ccccc3s2)c(O)c1)C1=COCCO1	-7%	-2%	0.5µM*	-15%	u
CC(C)(C)N1C(=O)c2ccccc2NC(=O)C1C(=O)NCCc1ccccc1 (centres undefined)	x	x	x	-3%	x
CC(=O)Nc1sc2c(c1C#N)CCC(C)C2 (centres undefined)	-7%	2%	-1%	-16%	5%
CCc1ccc(Nc2n[n+](-c3ccccc3)c(-c3ccc(OCc4ccccc4)cc3)s2)cc1	x	-7%	7.9µM*	u	u
CC(=O)N1CCN(c2cc(-c3ccccc3)nc3cc(-c4cccc(Cl)c4)nn23)CC1	x	x	x	8%	x
C=CCn1c(SCc2nc3ccccc3c(=O)[nH]2)nc2ccccc2c1=O	u	50µM*	-5%	-9%	8%
CCOC(=O)C(=O)N(C)c1c(CC)nc2c(OCc3ccc(OC)cc3)cccn12	x	x	x	-4%	x
COc1cccc(N2CCN(C(=O)C3CCN(C(=O)Nc4ccccc4)CC3)CC2)c1	x	x	x	0%	x
O=[N+]([O-])c1ccccc1/C=C/C=N/Nc1nc(N2CCCCC2)nc(N2CCCCC2)n1	u	u	11µM*	27µM*	-8%
CCOc1ccc(C(=O)c2cc3ccc(O)cc3oc2=O)cc1	21%	19%	-11%	0%	-12%
O=C(OC(C(=O)NCc1ccc2c(c1)OCO2)c1ccccc1F)c1ccco1 (centres undefined)	1.6µM*	17%	u	-6%	-2%
COc1ccc(/C=C(\C#N)C(N)=O)c(OC)c1	-3%[13.5 µM]	x	x	x	x
CCOC(=O)/C(=N\Nc1ccccc1)S(=O)(=O)c1ccccc1	16µM*	-17%	u	-4%	u
COC(=O)[C@]12CCCCC=C1N(Cc1ccc(Cl)cc1Cl)C(=O)[C@H](CC(=O)N1CCSCC1)C2	x	x	x	-4%	x
CCNC(=O)C1CCCN(C(=O)c2ccc3ccccc3c2)CC1 (centres undefined)	x	x	x	-15%	x
O=C(Nc1ccccc1)[C@@H]1[C@@H]2C(=O)N(c3ccc(F)cc3)C(=O)[C@@H]2[C@H]2C=CC=NN21	u	35µM*	u	-5%	u
CCCCc1ccc(S(=O)(=O)NNC(=S)NCc2ccco2)cc1	-10%	4%	8.9µM*	-9%	u
CCC(=O)c1ccc(OCc2ccc(C(=O)c3ccccc3)cc2)cc1	u	-5%	u	-3%	7.1µM*
CCCCn1c(NCc2ccc(N(C)C)cc2)nc2ccccc21	14µM*	u	18%	-8%	13µM*
O=C(O)c1ccccc1N/N=C/c1cc(Br)cc(Br)c1O	x	-13%	16%	21µM*	u
O=C(NCc1ccccc1)c1cc(C2CCCN(C(=O)C3CCCCC3)C2)on1 (centres undefined)	x	x	x	0%	x
SMILES	ALDH1A1 inh	Sfp inh	RORgamma inh	PLK1 PBD block	VP16 counter
CC(C)Cc1nc2sc3c(SCC(N)=O)ncnc3c2c2c1CCC2	7%	9%	1%	-15%	7%
C=C(C)COc1ccc(-c2[nH]ncc2Oc2ccccc2OCC)c(O)c1	1.6µM*	2%	-7%	-5%	-9%
CCNc1sc(C(=O)c2cccs2)c(N)c1-c1nc2ccccc2s1	u	18µM*	u	-12%	7.9µM*
c1ccc(-c2nc(N3CCOCC3)c3ccccc3n2)nc1	-4%	14µM*	2.5µM*	-8%	5.6µM*
N#C/C(=C\c1ccc(-c2ccccc2[N+](=O)[O-])o1)C(=O)Nc1nc(-c2cccs2)cs1	1.8µM*	-14%	u	u	-1%
C=CCN1C(=O)CSc2ccc(C(=O)NCc3ccco3)cc21	22µM*	-4%	-23%	-13%	2%
FC(F)(F)c1ccccc1-c1cc(NCc2cccnc2)ncn1	12%	-27%	-16%	x	7%
C=CCN1C(=O)/C(=C2/Sc3ccccc3N2CCCS(=O)(=O)O)SC1=S	u	45µM*	-2%	11µM*	4%
COc1ccc(C(=O)Nc2cc(-c3ccccc3)nn2-c2ccccc2F)cc1	x	x	x	-13%	x
c1cc2c(cc1C1=NNC(=NC3CC3)SC1)OCCO2	10µM*	-6%	2.5µM*	-29%	2.2µM*
C/C(CC(=O)C(F)(F)F)=N\NC(=O)/C(C#N)=C/N(C)C	1%	11%	8.9µM*	-12%	u
O=C(COc1ccc2ccccc2c1)Nc1ccncc1	-13%	-7%	u	-3%	13µM*
CCCOc1ccc(F)cc1-c1cc(C(=O)Nc2ccccc2)[nH]n1	x	x	x	-2%	x
COc1ccc(Cl)cc1NC(=S)N1CCCCCC1	x	8%	u	-17%	-30%
C=CCN(CC=C)C(=S)Nc1cc(Cl)ccc1OC	-6%	5%	u	-2%	-14%
O=S1(=O)Nc2c(ccc3cccnc23)-c2ccccc21	u	-18%	1.3µM*	-7%	2.5µM*
Cc1ccc(N(CC(=O)Nc2cccc(C)c2)S(=O)(=O)c2cccc3nonc23)cc1	7.1µM*	24%	u	-2%	-11%
CC1S/C(=N/N=C/c2ccco2)N(Cc2ccccc2)C1=O (centres undefined)	10µM*	32µM*	77%	-11%	-4%
COC(=O)[C@@]1(Cc2ccc(OC)cc2)[C@H]2c3cc(C(=O)N4CCCC4)n(Cc4ccccc4)c3C[C@H]2CN1C(=O)c1ccccc1	x	x	x	3%	x
COc1ccc(C[C@@H]2C(=O)N[C@H](C)C(=O)N(C)[C@@H]3Cc4ccc(cc4)Oc4cc(ccc4O)C[C@H](C(=O)N[C@@H](C)C(=O)N[C@H](C)C(=O)N2C)N(C)C3=O)cc1	0%[13.5 µM]	x	x	x	x
COc1ccc(-c2csc(C)n2)cc1	6%	12%	27%	-1%	u
COc1cc(OC)c(C2CC(=O)N3CN(c4ccccc4C)CSC3=C2C#N)cc1OC (centres undefined)	4µM*	4µM*	-41%	x	-14%
CC1=NN(c2ccccc2)C(=O)C1C(=O)C(=O)Nc1ccc(F)cc1 (centres undefined)	u	-5%	0%	-1%	-17%
CC(CCc1ccccc1)NC(=S)NC1CCCCC1 (centres undefined)	u	10%	2.5µM*	-8%	16µM*
CCCN1CCC(NC(=S)Nc2ccc([N+](=O)[O-])cc2)CC1	3%	-8%	-3%	-8%	7%
